Laboratory results from PubChem BioAssay AID504444 (National Center for Advancing Translational Sciences (NCATS), 2011).
Hit rate of the full screen: of about 360,000 compounds, about 7,500 (2.1%) were called active. About 20% were inconclusive and are not listed. Calls come from the whole dose curve; as a rule, active = well fitted inhibition curve with a large enough effect; inconclusive = small, poorly fitted or top-dose-only effect, or effect the other way; inactive = flat fitted curve, though single readings scatter. The full list was thinned out, with actives kept by preference.

Experiment: Nrf2 qHTS screen for inhibitors; note: nearly all actives have a fitted effect of over 60% in size
Details: A549 ARE-Fluc reporter, luciferase luminescence, 18-24 h; series mostly up to 46 µM
How it was run: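 Two sequential reads on A549 ARE_Fluc cells exposed to compound for 18-24 h: a CellTiter-Fluor fluorescence read for viability, then a luciferase luminescence read for Nrf2/ARE activity.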
Potency is the fitted concentration of half-maximal effect.

Potency, inactive:
CCN(CC)c1cc(NC2CCCCC2)c2c3c(onc13)-c1ccccc1C2=O
COc1ccccc1C(=O)Nc1ccccc1C(=O)Nc1ccccc1
CCOC(=O)c1ccc(NC(=S)N2CCN(c3ccccn3)CC2)cc1
CC(=O)OC1=C(C(C)=O)N(Cc2ccccc2)S(=O)(=O)c2ccccc21
CCOC(=O)c1c(-c2ccc(OC)cc2)oc2ccc(OCc3ccc(C(=O)OC)cc3)cc12
O=C(NCc1nnc(C(=O)Nc2ccc(C(F)(F)F)cc2Cl)o1)c1ccccc1
CCN(CC)c1nc(C#N)nc(OC)n1
O=C1N[C@@H](c2ccccc2)COC(=O)[C@H](Cc2ccc(F)cc2)C/C=C\C[C@@H]1CC(=O)N(CCO)Cc1ccccc1
O=C1c2ccccc2C(=O)N1c1ccc(S(=O)(=O)N2CCOCC2)c2ccccc12
Nc1ccc2c(c1)C(=Cc1cccnc1)c1ccccc1-2
COc1ccc2c(C)c(CCC(=O)NCc3ccc(OC)c(OC)c3)c(=O)oc2c1
COc1ccc(C)cc1S(=O)(=O)N1CCN(S(=O)(=O)c2cc(C(=O)O)ccc2C)CC1
CCOc1ccc(NC(=O)CCC(=O)N2CC(C)Oc3ccc(C)cc32)cc1 (centres undefined)
CCOCCOC(=O)C1=C(C)NC(=O)NC1c1ccc2c(c1)OCO2 (centres undefined)
O=S(=O)(c1ccc2c(c1)OCCCO2)N1CCN(S(=O)(=O)c2c(F)cccc2F)CC1
Cc1ccccc1NC(=O)CSC(=O)c1ccccc1
Cc1sc2ncn(CC(=O)NCCCC(=O)N3CCN(c4ccccc4F)CC3)c(=O)c2c1C
CN(C(=O)c1cccc(NC(=O)C2CCN(C(=O)OC(C)(C)C)CC2)c1)C1CCC1
CCOc1ccc(NC(=O)c2cn(C3CCCCC3)c(=O)c3c2c2ccccc2n3C)cc1
COc1ccc(NS(=O)(=O)c2ccc(C(=O)Nc3c(C)n(C)n(-c4ccccc4)c3=O)cc2)cc1
COc1cc(OC)cc(C(=O)Nc2ccc(S(=O)(=O)Nc3cc(C)on3)cc2)c1
O=[S+]([O-])(c1ccc(OC(F)(F)F)cc1)N1CCN([S+](=O)([O-])c2ccc3c(c2)OCCO3)CC1
Cc1ccc(C)c(Cn2c(C)c(CNCc3ccc(F)cc3)c(C(=O)O)c2C)c1
CC1CCCCN1CCCNc1ccc(C(CC(N)=O)NC(=O)c2ccccc2)cc1[N+](=O)[O-] (centres undefined)
CCCN(CC(=O)Nc1ccccc1C)C(=O)c1ccc(OCC(=O)N2CCOCC2)c(OCC)c1
CCOc1ccc(N(CC(=O)Nc2ccccc2F)S(=O)(=O)c2c(C)[nH]c(=O)[nH]c2=O)cc1
CCN(Cc1ccccc1)C(=O)c1cn(-c2cccc(OC)c2)c(=O)c2ccccc12
Oc1ccccc1-c1nc2ccc(Cl)cn2c1Nc1ccc2c(c1)OCCO2
O=C1c2ccccc2[C@@H]2C[C@@H](O)[C@H](Nc3ccccc3Cl)CCN12
CCN(CCCNC(=O)CSc1cc(=O)n(C)c2cc(Cl)ccc12)c1cccc(C)c1
Cc1onc(-c2c(Cl)cccc2Cl)c1C(=O)NNC(=O)c1c(-c2c(Cl)cccc2Cl)noc1C
O=C(NNC(=O)c1ccccc1O)c1ccccc1O
CCc1nnc(NC(=O)C2CCCN2S(=O)(=O)c2ccccc2)s1 (centres undefined)
CC1CCCCC1NC(=O)NC(=O)COC(=O)C1=NN(c2ccccc2)C(=O)CC1 (centres undefined)
CSc1ncc(Sc2ccccc2)c(C(=O)O)n1
O=C1OCC2=C1C(c1ccc(Cl)cc1)c1cc3c(cc1O2)OCO3 (centres undefined)
O=[N+]([O-])c1cc(Br)c(O)c(/C=N/Nc2nc3ccccc3s2)c1
Cc1sc2ncn(CC(=O)N3CCN(c4ccc(F)cc4)CC3)c(=O)c2c1S(=O)(=O)N1CCN(c2ncccn2)CC1
COc1ccc(S(=O)(=O)N/N=C\c2ccc(OC)c(COc3ccc(C)cc3[N+](=O)[O-])c2)cc1
CC1CCCC(NC(=O)c2cc(S(=O)(=O)N3CCCCC3)ccc2Cl)C1C (centres undefined)
O=C1NC[C@@H](c2ccccc2)OC(=O)[C@H](Cc2ccc(F)cc2)CC/C=C/C[C@H]1CC(=O)N(CCO)Cc1ccccc1
Cc1ccc(-c2cnc(NCc3ccc(C(C)C)cc3)n2C)cc1
N#Cc1ccc(OC2=NS(=O)(=O)c3ccccc32)cc1
CCOc1ccc(-c2n[nH]c3c2C(c2ccccc2OC)N(c2ccc(Br)cc2)C3=O)cc1 (centres undefined)
O=C(Cn1cc(SCc2ccccc2)c2ccccc21)N1CCCCC1
O=[N+]([O-])c1ccccc1/C=C/CN1CCCC(CO)C1 (centres undefined)
CC(=O)NCc1ccc(-c2csc(NC(=O)CCCc3nc4ccccc4c(=O)[nH]3)n2)cc1
COc1ccc(NS(=O)(=O)c2cc(C(=O)Nc3ccccc3C(=O)O)ccc2C)cc1
COc1ccc(S(=O)(=O)N(C)C[C@H]2Oc3c(NC(=O)Nc4ccc5c(c4)OCO5)cccc3C(=O)N([C@H](C)CO)C[C@@H]2C)cc1
Cc1ccc(C)n1NC(=O)c1ccc([N+](=O)[O-])cc1
CCCc1cc(=O)[nH]c(SCC(=O)Nc2ccc(C(=O)Nc3ccccc3OC)cc2)n1
Cc1ccc(/C=C(\C#N)C(=O)Nc2cc(C)ccc2C)cc1
O=C(CSc1nnc(-c2ccccc2F)o1)Nc1cccc(C(F)(F)F)c1
Cc1ccc(C(=O)NNC(=O)c2ccncc2)cc1S(=O)(=O)N1CCCCC1
CCOC(=O)Cc1csc(NC(=O)Nc2ccccc2)n1
O=C(OCCOc1ccccc1F)c1cc(S(=O)(=O)N2CCOCC2)ccc1F
O=C(CCCC(=O)N1CCN(c2cccc(Cl)c2)CC1)c1ccccc1
O=C(Nc1nnc(SCc2ccc(Cl)cc2Cl)s1)C1COc2ccccc2O1 (centres undefined)
COc1ccc(C)cc1NC(=O)COCc1cc(-c2cccs2)on1
CCCN(C(=O)COC(=O)CNS(=O)(=O)c1ccc(NC(C)=O)cc1)C1CCS(=O)(=O)C1 (centres undefined)
O=C(O)/C=C\C(=O)Nc1ccc(OCc2ccccc2)cc1
O=C(/C=C/c1ccccc1)N/C(=C/c1ccccc1)C(=O)Nc1ccccc1O
CCN(CC)CCN(C(=O)c1ccc(S(=O)(=O)N2CCOCC2)cc1)c1nc2cc3c(cc2s1)OCCO3
O=C1CC(c2ccccc2)=NN1c1ccc([N+](=O)[O-])cc1
CCCn1c(C)cc(-c2csc(NC(=O)CCc3nc4ccccc4c(=O)[nH]3)n2)c1C
CN(C(=O)c1cccc(NC(=O)Cc2ccc(NC(=O)C3CCN(C(=O)C4CCCCC4)CC3)cc2)c1)C1CCC1
COCc1cc(=O)n2[nH]c(C)c(-c3ccccc3)c2n1
COc1cccc(OC2=NS(=O)(=O)c3ccccc32)c1
COC[C@@H]1NS(=O)(=O)c2ccc(Br)cc2O[C@H]1c1ccccc1
CCCCOc1ccc(-c2ncc(C(=O)OCC)c(N)n2)cc1
CC1CCN(C(=O)c2ccc3c(c2)NC(=O)CN3)CC1
CCOC(=O)c1c(C)[nH]c(C)c1S(=O)(=O)N(C)CC(=O)N1CCN(c2ccccc2)CC1
Cc1noc(C)c1-c1ccc2ncnc(NCc3ccc(F)c(F)c3)c2c1
CC1CCCN(C(=O)Cn2c(=O)oc3cc(S(=O)(=O)N4CCCCC4C)ccc32)C1 (centres undefined)

Potency, active:
CC(=NNC(=S)N1CCCCCC1)c1ccccn1 1.16 µM
COc1ccc(S(=O)(=O)N2CCCCC2)cc1NC(=O)C1CC(=O)N(c2ccc3c(c2)OCCO3)C1 (centres undefined) 23.1 µM
NC(=O)c1ccc(NC(=O)COC(=O)c2c3c(nc4ccccc24)/C(=C\c2ccc4c(c2)OCO4)CCC3)cc1 14.6 µM
CCn1cc2nc(SCc3cccc(F)c3)n(CCc3ccccc3)c(=O)c2n1 23.1 µM
CN1CCN(S(=O)(=O)c2ccc(N3CCN(c4ccccc4O)CC3)c([N+](=O)[O-])c2)CC1 14.6 µM
COc1cc(C(=O)N(C)Cc2cccc(OC)c2OC)ccc1OCC(=O)Nc1cccc(C(F)(F)F)c1 25.9 µM
O=C(CC1SC(=Nc2ccccc2)N(Cc2ccccn2)C1=O)Nc1cccc(Cl)c1 (centres undefined) 25.9 µM
CC(C)C(NS(=O)(=O)c1cccs1)C(=O)Nc1nc(C(C)(C)C)cs1 (centres undefined) 18.4 µM
CC(=O)Nc1ccc(Nc2c3ccccc3nc3ccccc23)cc1 5.8 µM
C=CC[n+]1c(-c2ccc(C)cc2)csc1NNC(=O)Nc1ccccc1 18.4 µM
CC1(C)O[C@@H]2CC3C4C[C@H](F)C5=CC(=O)C=CC5(C)C4C(O)CC3(C)[C@]2(C(=O)CO)O1 (some centres undefined) 0.0046 µM
Cc1cc(C)c(-c2csc(NC(=O)CCCc3nc4ccccc4c(=O)[nH]3)n2)c(C)c1 9.2 µM
Cc1cccc(N=C2NC(=O)/C(=C/c3cn(C)c4ccccc34)S2)c1 14.6 µM
Cc1nc(N2CCOCC2)c2c(C)c(C(=O)Nc3ccc(C(F)(F)F)cc3)sc2n1 9.2 µM
CN(Cc1cccnc1)C(=O)c1cc(COc2ccc3ncccc3c2)on1 4.61 µM
CC1CCCCN1S(=O)(=O)c1ccc(C(=O)Nc2nnc(-c3cccs3)o2)cc1 (centres undefined) 13 µM
O=C(c1ccc(Cl)c(S(=O)(=O)N2CCCCCC2)c1)N1CCN(c2ccc(O)cc2)CC1 23.1 µM
COc1cccc(-c2ccc(SCC(=O)N3CCN(c4ccccc4)CC3)nn2)c1 20.6 µM
NC(=O)CC(NC(=O)Cc1ccc(Br)cc1)c1ccc(NC2CC3CCC2C3)c([N+](=O)[O-])c1 (centres undefined) 18.4 µM
Cc1nc2ccc(NC(=O)c3cccc(S(=O)(=O)N4CCOCC4)c3)cc2s1 18.4 µM
